SMILES strings stand for the structures. Activity calls are given as the source filed them. Rule for the calls: active = hit-call score of the fitted dose curve at least 0.9, where 1 is the maximum; inactive = score below 0.9.

Read-out in this assay: Low-density lipoprotein receptor (LDLR), LDLR (gene 3949)
Put plainly: BSK_CASM3C_LDLR: BioMAP Diversity Plus: CASM3C Assay for Low-density lipoprotein receptor (LDLR) Biomarker Activity (AID 2283045).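 Note: LDLR protein level on the cell surface quantified by ELISA.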 Particulars: primary human coronary artery smooth muscle cells; actives raise or lower the signal.
As for `CN(C)C(=O)Nc1cccc(C(F)(F)F)c1`, the outcome was inactive. The same measure for `COP(=O)(NC(C)=O)SC` (centres undefined): “inactive”; for `CN(C)NC(=O)CCC(=O)O`: “inactive”.

As for `C[Si](Cn1cncn1)(c1ccc(F)cc1)c1ccc(F)cc1`, the result was inactive.

Turning to `CCCOCC(=Nc1ccc(Cl)cc1C(F)(F)F)n1ccnc1`, the outcome was inactive. With `CC1=NNC(=O)N(/N=C/c2cccnc2)C1` the entry was “inactive”; with `C#CCC1=C(C)C(OC(=O)C2C(C=C(C)C)C2(C)C)CC1=O` (centres undefined), “inactive”. As for `COP(=O)(OC)C(O)C(Cl)(Cl)Cl` (centres undefined), the outcome was inactive. The same measure for `COP(=O)(OC)SCn1c(=O)oc2cc(Cl)cnc21`: “inactive”; for `CCOP(=S)(Oc1cnc(C(C)(C)C)nc1)OC(C)C` (centres undefined): “inactive”.

For `CNC(=O)ON=C(SC)C(=O)N(C)C`, the outcome was inactive. With `CCOP(=S)(OCC)SCCSCC`, the outcome was inactive.

For `CNc1cnn(-c2cccc(C(F)(F)F)c2)c(=O)c1Cl`, the outcome was inactive.

Take `CC1(C(=O)Nc2ccc(O)c(Cl)c2Cl)CCCCC1`: the result was inactive. The same measure for `CN1COCN(Cc2cnc(Cl)s2)C1=N[N+](=O)[O-]`: “inactive”. With `CCCCSP(=O)(SCCCC)SCCCC` the entry was “inactive”; with `CC(C1CC1)C(O)(Cn1cncn1)c1ccc(Cl)cc1` (centres undefined), “inactive”; with `CC[C@H](C)[C@H]1O[C@]2(C=C[C@@H]1C)C[C@@H]1C[C@@H](C/C=C(\C)[C@@H](O[C@H]3C[C@H](OC)[C@@H](O[C@H]4C[C@H](OC)[C@@H](NC)[C@H](C)O4)[C@H](C)O3)[C@@H](C)/C=C/C=C3\CO[C@@H]4[C@H](O)C(C)=C[C@@H](C(=O)O1)[C@]34O)O2`, “inactive”. With `CC(C)=CC1C(C(=O)OCN2C(=O)C3=C(CCCC3)C2=O)C1(C)C` (centres undefined) the entry was “inactive”.

The record behind these values is PubChem BioAssay (EPA / NIEHS).
